Source: PubChem
DT40 TDP1 CPT: DT40-hTDP1 cell growth loss with CPT; chicken DT40 Tdp1-/-;hTDP1 cells + 20 nM CPT, ATP luminescence, 48 h; Potency, µM (top dose mostly 46.2 µM), for inactives: at the top dose activity change, negative = growth inhibition, most hits filed as inhibitors; actives 12% (n = 420,000); AID 686979; note: potency is the fitted concentration of half-maximal effect; nearly all actives have a fitted effect of over 55% in size
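Cell growth measured by CellTiter-Glo luminescence after a minimum 48 h, 37 C compound exposure with 20 nM CPT in Tdp1-knockout DT40 cells stably expressing hTDP1, seeded 400/well; qHTS titration format.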
TDP1 cell noCPT: qHTS for Inhibitors of human tyrosyl-DNA phosphodiesterase 1 (TDP1): qHTS in cells in absence of CPT. DT40 Tdp1-/- hTDP1 cells, no CPT, ATP luminescence, 48 h. Potency, µM (series often up to 46.2 µM), for inactives: top-dose activity change, negative = growth inhibition, most hits filed as inhibitors. actives 15% (n = 420,000). AID 686978, 2013; note: potency is the fitted concentration of half-maximal effect; nearly all actives have a fitted effect of over 55% in size
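Readout: luminescence from CellTiter-Glo after 30 min in the dark at RT. Cells: DT40 Tdp1-/- with stable hTDP1, 400/well. Exposure: compounds alone, ≥48 hr, 37 °C.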
uPA generation: cell surface uPA generation inhibition; cell surface uPA generation assay, qHTS; Potency, µM (doses to about 38.3 µM), for inactives: top-dose activity change, negative = inhibition, usual class: inhibitors; actives 0.31% (n = 330,000); active = well fitted inhibition curve with a large enough effect; inconclusive = small, poorly fitted or top-dose-only effect; inactive = no such curve, though single readings can be large or run the other way; tested in mouse RAW 264.7 cells; note: potency is the fitted concentration of half-maximal effect; nearly all actives have a fitted effect of over 55% in size
IL1B secr inh: inhibitors of inflammasome signaling (IL-1 beta secretion) | activity change, % at 57.5 µM | actives 4.7% (n = 360,000) | THP-1 LPS/ATP IL-1B secretion, AlphaLISA, 16 h; active compounds read low; in the data active = activity change below about -50%; inconclusive = mostly about -30% to -49%
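THP-1 cells pretreated 1 hr with compounds (up to 57.5 uM final), then stimulated with LPS (250 ng/mL final) plus ATP (1.25 mM final); secreted IL-1B measured by AlphaLISA after 16 hr, decreased signal indicating inhibition.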
HT1080-NT tox: kills 2HG-producing HT-1080-NT fibrosarcoma cells; Potency, µM (series often up to 46.1 µM), for the others: at the highest dose activity, negative = less viability, hits mostly cytotoxic; actives 1.6% (n = 360,000); HT-1080-NT fibrosarcoma viability, CellTiter-Glo ATP luminescence, 48 h;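 note: NT is the 2HG producing partner of a matched IDH1 knockdown line; potency is the fitted concentration of half-maximal effect; 0% = DMSO-treated cells and -100% = media-only wells without cells; nearly all actives have a fitted effect of over 55% in size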
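750 cells/well, RPMI + 5% FBS; 2 h settle, compound pin-transfer, 48 h at 37 degrees C. CellTiter-Glo 10 min RT, luminescence. Normalized to DMSO and media-only wells.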
HT1080 IDH1KD tx: HT-1080 IDH1 knockdown cell toxicity (counter line). HT-1080 IDH1 knockdown viability, ATP luminescence, 48 h. Potency, µM (top dose mostly 46.1 µM), without a hit: at the top dose activity, negative = toxicity, actives largely listed as cytotoxic. AID 686971. actives 2% (n = 360,000);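 note: potency is the fitted concentration of half-maximal effect; 0% = DMSO wells and -100% = cell-free medium wells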
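Knockdown cells (IDH1KD HT-1080) received compounds 2 h after plating at 750 cells/well and were kept 48 h at 37 °C in 5% FBS RPMI. A CellTiter-Glo luminescence read gave % activity for curve fitting.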
Active calls of the source: *; ? = inconclusive; / = no result given. In the library only some 19% were active in any assay of this set; here they are far more common. Unless noted, calls come from the whole dose curve; as a rule, active = well fitted curve in the direction sought with a large enough effect; inconclusive = small, poorly fitted or top-dose-only effect, or another doubt; inactive = no such curve, though single readings can be large; an effect the other way counts as inactive or inconclusive. Unless noted, % is set by controls: 0 for no effect and ±100 for the full control effect.

SMILES	DT40 TDP1 CPT	TDP1 cell noCPT	uPA generation	IL1B secr inh	HT1080-NT tox	HT1080 IDH1KD tx
CCc1ccccc1OCC(=O)Nc1cc(S(=O)(=O)N2CCOCC2)ccc1N1CCCCC1	23µM*	7.3µM*	19%	-26	?	-19%
O=C(CN(c1ccccc1)S(=O)(=O)c1ccccc1)NCCSc1ccccn1	1%	-3%	1%	45	1%	-4%
O=C(NNC(=S)NC1CCCCC1)c1cccs1	2%	5%	-3%	1	6%	4%
COc1ncnc2c1ncn2CCCNCc1ccccn1	2%	-11%	/	33	-1%	15%
Cn1cnc2nc[nH]c2c1=O	2%	5%	-3%	-13	0%	2%
COc1ccccc1N1CCN(C(=O)c2oc3cc(C)cc(C)c3c2C)CC1	?	26µM*	-4%	1	-2%	-15%
COc1ccc(CNC(=O)COC(=O)CO/N=C(\C)c2ccc3c(c2)OCO3)cc1	2%	3%	-14%	6	-9%	-6%
CCCCCCSc1ccc([C@H]2N[C@@](Cc3ccccc3)(C(=O)OC)[C@H]3C(=O)N(CC)C(=O)[C@@H]23)cc1	?	18µM*	3%	-23	-12%	5%
O=C(Cn1c(=O)n(-c2ccccc2)c(=O)c2ccc(C(=O)NCc3ccc4c(c3)OCO4)cc21)Nc1ccc(F)cc1	-23%	-27%	/	/	/	/
COc1c(Cl)cc(Cl)cc1/C=N/NC(=O)c1nnn(-c2nonc2N)c1CN1CCC(C)CC1	15µM*	?	-1%	-17	10%	-1%
Cc1ccc(CNC(=O)C2CCCN(Cc3cnn(-c4ccccc4)c3-n3cccc3)C2)cc1 (stereo not given)	21µM*	21µM*	0%	?	1%	3%
O=C(Nc1ccccc1)N1CCCN(c2nccc(C(F)(F)F)n2)CC1	29µM*	?	4%	-5	28%	12%
COc1ccccc1CNC(=O)C1CCC(CNS(=O)(=O)c2ccc(C)cc2)CC1 (stereo not given)	-1%	?	2%	37	-25%	-20%
COC(=O)c1cc(CNC(=O)c2ccccc2OC)cc(NC(=O)c2ccccc2F)c1	21µM*	16µM*	/	/	/	/
CCOC(=O)Cc1csc(NC(=O)CN2CCCCC2)n1	-34%	-14%	1%	-4	-7%	-4%
Cc1cc(Br)ccc1SCC(=O)NCC(c1ccco1)N1CCCCC1 (stereo not given)	18µM*	?	0%	-24	-17%	-18%
CCOC(=O)C1=C(N)Oc2ccc(Br)cc2C1C(C#N)C(=O)OCC (stereo not given)	-5%	3%	/	/	/	/
CC(NC(=O)/C(C#N)=C/c1ccc(Cl)c([N+](=O)[O-])c1)c1ccccc1 (stereo not given)	3.7µM*	3.7µM*	?	-98*	?	?
O=C(Nc1nc2ccccc2s1)C1CCCN1S(=O)(=O)c1ccc(Cl)cc1 (stereo not given)	-8%	-14%	-2%	-23	-13%	-23%
CN(Cc1ccco1)c1ncnc2ccc(-c3cccnc3)cc12	15µM*	18µM*	/	/	/	/
CCc1nc(-c2ccc(OC)c(OC)c2)cc2cc(OC)c(OC)cc12	16µM*	21µM*	-17%	-8	3%	2%
COc1ccc2nc(NC(=O)c3ccccc3C(=O)O)sc2c1	-2%	2%	-15%	4	-3%	-3%
Cc1cccc[n+]1CC(=O)c1ccc(NC(=O)c2ccccc2)cc1	?	?	9%	23	4%	-6%
COc1cc(-c2cc(C(=O)Nc3ccc(S(N)(=O)=O)cc3)c3ccccc3n2)cc(OC)c1OC	4.1µM*	3.7µM*	1%	?	-10%	-1%
Cc1ccc2cc(C#N)c(N3CCCN(S(=O)(=O)c4ccccc4)CC3)nc2c1	?	26µM*	4%	35	2%	25%
Cc1ccc(OC2CCN(C(=O)[C@H]3O[C@@H](n4ccc(N)nc4=O)[C@H](O)[C@@H]3O)CC2)cc1	0%	-4%	/	14	28%	9%
Cc1c(C(=O)Nc2ccc(-c3nnc4n3CCCCC4)cc2)oc2ccc(Br)cc12	?	?	?	-65*	-9%	-14%
